SMILES strings stand for the structures. A number with no mark means an inactive call. Where a call stands in place of a potency, no number is given. The source made the active and inactive calls. Calls follow the shape of the full dose curve.

Sequence of Muscarinic acetylcholine receptor M1 (Homo sapiens) (P11229 whole entry, looked up): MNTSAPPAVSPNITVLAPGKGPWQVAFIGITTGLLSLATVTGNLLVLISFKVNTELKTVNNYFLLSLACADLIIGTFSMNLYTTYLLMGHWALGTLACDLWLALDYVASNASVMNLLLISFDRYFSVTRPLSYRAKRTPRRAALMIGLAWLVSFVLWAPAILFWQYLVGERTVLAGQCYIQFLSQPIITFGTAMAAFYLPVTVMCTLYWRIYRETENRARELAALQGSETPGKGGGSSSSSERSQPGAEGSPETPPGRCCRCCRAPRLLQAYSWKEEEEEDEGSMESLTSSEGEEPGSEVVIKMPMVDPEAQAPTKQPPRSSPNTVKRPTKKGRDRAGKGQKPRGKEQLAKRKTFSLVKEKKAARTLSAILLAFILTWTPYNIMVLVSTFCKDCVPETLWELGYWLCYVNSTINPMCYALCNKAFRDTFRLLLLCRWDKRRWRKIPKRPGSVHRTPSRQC

This experiment concerns the target Muscarinic acetylcholine receptor M1 (Homo sapiens) (UniProt P11229). Kind of experiment: Cholinergic receptor muscarinic 1 (CHRM1) small molecule agonists, cell-based qHTS assay (AID 1963589). Also: nearly all actives have a fitted effect of over 35% in size. To be noted: CHRM1-CHO cells, agonist mode, calcium flux fluorescence; series mostly up to 76.8 µM. From the text:
National Center for Advancing Translational Sciences [NCATS]
Division of Preclinical Innovation [DPI]
U.S. Environmental Protection Agency [EPA]
National Institutes of Environmental Health Sciences [NIEHS]
National Toxicology Program [NTP]
U.S. Food and Drug Administration [FDA]
The CHRM1 is a muscarinic receptor. This receptor plays a crucial role in learning and memory processes and has long been identified as a promising therapeutic target for the improvement of cognitive decline in Alzheimer's disease (AD). The CHRM1-CHO cell line stably expressing human muscarinic acetylcholine receptor M1 (CHRM1) can be used for screening agonists and antagonists of interactions between CHRM1 and its ligands. The CHRM1-CHO Calcium Flux Assay is a homogeneous fluorescence-based assay for detecting the intracellular calcium level using FDSS kinetic plate reader system.
CHRM1-CHO cells were dispensed at 1000 cells/3uL/well in 1536-well black-clear bottom plates using a Multidrop Dispenser. After the assay plates were incubated at a 37 C/5% CO2 incubator for 18 h, 3 uL of Dye Loading Buffer was transferred to the assay plate by a Flying Reagent Dispenser. The assay plates were incubated at 37 C for 1h. For agonist mode, 23 nL of compounds dissolved in DMSO, positive controls or DMSO only was transferred to the assay plate by a pin tool. […] Each test compound was measured at 15 concentrations in three independent runs.
In the case of `Cc1cccc(C)c1NC(=O)CN1CCN(CCCC(c2ccc(F)cc2)c2ccc(F)cc2)CC1`, the Potency result is “inactive”.
The same measure, in the same setting: the result for `CCCCC/C(=C\c1ccccc1)CO` reads “inactive”.
Still for that read-out and setting: the result for `CNCC[C@@H](Oc1ccccc1C)c1ccccc1` reads “inactive”; that for `CCC(Cl)C(Cl)C(Cl)CC(Cl)C(Cl)C(C)Cl` (stereo not given), “inactive”; that for `O=C1Cc2ccccc2C1`, “inactive”.
On the same count and under the same terms, the result for `COc1cc2c(cc1OC)-c1cc(=Nc3c(C)cc(C)cc3C)n(C)c(=O)n1CC2` reads “inactive”.
Take `O=C(Nc1ccc(C(=O)O)c(O)c1)c1ccccc1`: the Potency entry was “inactive”.
Turning to `O=Cc1ccc(Cl)c([N+](=O)[O-])c1`, the Potency entry is “inactive”.
With `C=C/C=C/C=C/CCCCC`, the activation was 0.27% [at 15.8 µM].
Regarding `COC(C)=O`, the Potency entry is “inactive”.
Same read-out and setting: the result for `CNC(C)=O` reads “inactive”.
The same measure, in the same setting: the result for `C/C(CC(C)C)=N\O` reads “inactive”; that for `C[C@]12C(=O)OC(=O)[C@H]1[C@H]1C=C[C@@H]2C1`, “inactive”; that for `Oc1ccc(Cc2ccccc2)cc1`, “inactive”.
On the same count and under the same terms, in the case of `CCN(CCCc1ccccc1)CCCc1ccccc1` it was “inactive”.
Turning to `CCc1cc2cc(OC)c(OC)cc2c(Cc2ccccc2)n1`, the Potency entry is “inactive”.
Still for that read-out and setting: in the case of `Nc1cc(Cl)cc(S(=O)(=O)O)c1O` it was “inactive”.
Turning to `CC(=O)CC(=O)Nc1ccc(S(=O)(=O)O)cc1`, the Potency result was “inactive”.
On the same count and under the same terms, the result for `C=C(C)C(=O)OCC(O)COc1ccc(C(C)(C)c2ccc(OCC(O)COC(=O)C(=C)C)cc2)cc1` (stereo not given) reads “inactive”; that for `C=C[Si](OC)(OC)OC`, “inactive”; that for `COC(=O)[C@@H](N)Cc1ccc(O)c(O)c1`, “inactive”.
Still for that read-out and setting: the result for `Cc1c[nH]c(=S)[nH]c1=O` reads “inactive”; that for `CO[Si](OC)(c1ccccc1)c1ccccc1`, “inactive”; that for `COC(=O)c1nc(Cl)c(Cl)nc1N`, “inactive”.
Still for that read-out and setting: the result for `CCOc1ccc2nc(N)sc2c1` reads “inactive”.
Take `Nc1cccnc1N`: the Potency result was “inactive”.
The same measure, in the same setting: in the case of `SCCOCCOCCS` it was “inactive”.
Same read-out and setting: the result for `C=Cc1ccc(C=C)cc1` reads “inactive”.
For the compound `COc1cc(C(C)C)c2c(c1)S(=O)(=O)N(COc1cc(=O)n3cccc(OCCN4CCCCC4)c3n1)C2=O`, the activation was -0.958% [at 15.8 µM].
Consider `CCOC(=O)OCC`, for which the Potency result was “inactive”.
On the same count and under the same terms, the result for `Nc1ccc(Oc2ccc(N)c(N)c2)cc1` reads “inactive”.
On the same count and under the same terms, the result for `C=C(C)C(=O)OCCOCCOCCOCCOC(=O)C(=C)C` reads “inactive”; that for `CC(C)(C)c1cc(/C=C2\SC(=N)NC2=O)cc(C(C)(C)C)c1O`, “inactive”.
On the same count and under the same terms, the result for `NNC(=O)OCc1ccccc1` reads “inactive”; that for `CCC1OCC(COc2ccc(Oc3ccccc3)cc2)O1` (stereo not given), “inactive”.
Consider `CCCCCC(C)O` (stereo not given), for which the Potency result was “inactive”.
The same measure, in the same setting: the result for `CCOC(=O)/C=C/c1ccccc1` reads “inactive”; that for `COC(=O)[C@@H]1CC2=CC(=O)CC[C@]2(C)[C@@]23O[C@@H]2C[C@@]2(C)[C@@H](CC[C@@]24CCC(=O)O4)[C@H]13`, “inactive”.
Same read-out and setting: the result for `CC(CO)(CO)[N+](=O)[O-]` reads “inactive”; that for `CCCCC1C(=O)N(c2ccccc2)N(c2ccc(O)cc2)C1=O` (stereo not given), “inactive”.

The record behind these values is PubChem BioAssay (Tox21).
